# Entries with a potency or affinity are not part of this list. Inconclusive results are not listed. Calls of active or inactive are those of the source.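 Rule for the calls: active = compound whose fitted half-maximal inhibition concentration is at most triple the top dose in every replicate run; inconclusive = runs disagree, or flat partial inhibition, or poor curve fit; inactive = every run inactive: flat, opposite effect, or too weak.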
# Biological target: Cyclin-dependent kinase 5 activator 1 (Homo sapiens) + Cyclin-dependent kinase 5 (Homo sapiens) (UniProt Q15078+Q00535)
# Sequence (Q00535 whole entry, looked up): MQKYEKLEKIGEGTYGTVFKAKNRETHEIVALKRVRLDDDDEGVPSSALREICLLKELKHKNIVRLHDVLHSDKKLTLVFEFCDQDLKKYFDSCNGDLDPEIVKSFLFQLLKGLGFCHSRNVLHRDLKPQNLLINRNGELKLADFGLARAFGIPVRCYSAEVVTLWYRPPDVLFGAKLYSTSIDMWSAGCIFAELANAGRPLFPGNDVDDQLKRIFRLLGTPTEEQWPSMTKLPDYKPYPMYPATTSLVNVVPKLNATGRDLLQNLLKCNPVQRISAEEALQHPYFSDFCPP
# Sequence (Q15078 whole entry, looked up): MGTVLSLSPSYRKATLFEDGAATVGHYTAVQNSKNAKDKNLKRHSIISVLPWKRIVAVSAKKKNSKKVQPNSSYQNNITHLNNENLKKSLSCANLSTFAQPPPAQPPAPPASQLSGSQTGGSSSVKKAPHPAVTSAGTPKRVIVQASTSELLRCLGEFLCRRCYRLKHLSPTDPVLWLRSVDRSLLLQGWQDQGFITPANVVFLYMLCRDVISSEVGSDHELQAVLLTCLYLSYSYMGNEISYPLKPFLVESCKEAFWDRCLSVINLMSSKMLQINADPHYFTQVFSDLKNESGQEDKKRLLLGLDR
# Assay: CDK5-p25 kinase inhibitors, specificity check, dose response, selectivity assay for GSK-3 alpha inhibitor project, biochemical, microfluidic mobility shift, dry powder (AID 588430)
# Conditions: Caliper mobility shift, peptide conversion; series mostly up to 35 µM; activity change, negative = inhibition: at the top concentration
row,Structure (SMILES),"activity change, negative = inhibition"
1,c1ccc(-c2nc(NCCCn3ccnc3)c3ccccc3n2)cc1,-10.4% (inactive)
2,O=C(Nc1ccsc1C(=O)NC1CCCCC1)c1ccc(F)cc1,-0.994% (inactive)
3,COc1ccc(OC)c(/C=N/NC(=O)c2nnn(-c3nonc3N)c2-c2cccs2)c1,-4.98% (inactive)
4,Nc1nc(NCCCN2CCOCC2)nc(Nc2cccc(Cl)c2)c1[N+](=O)[O-],-21.5% (inactive)
5,Fc1ccc(CSc2nnc(-c3ccncc3)o2)cc1,-7.17% (inactive)
6,CN(C)Cc1c(C(=O)N/N=C/c2ccncc2)nnn1-c1nonc1N,-19.5% (inactive)
7,Nc1nonc1-n1nnc(C(=O)N/N=C/c2ccccc2Cl)c1CN1CCOCC1,-8.98% (inactive)
8,CCOC(=O)c1ccc2ncc(C(=O)OCC)c(Nc3ccc(N4CCOCC4)cc3)c2c1,-19.3% (inactive)

# — PubChem BioAssay AID588430 (Broad Institute, 2011)
